NS1 inh – qHTS Assay for Inhibitors of Influenza NS1 Protein Function. 270,000 tested, 0.4% active. AID 2326, 2010. Potency, µM (top dose mostly 46.1 µM), without a hit: at the top dose activity, positive = more growth; calls by dose curve; further: potency means the concentration at half of the fitted maximal effect; actives are rising curves; nearly all actives have a fitted effect of over 50% in size
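Growth recovery, yeast-based: influenza A NS1 expressed in S. cerevisiae causes slow growth, and suppressors are detected by OD600. The parent strain without NS1 is used as positive control.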
SARS PLpro yeast-1 – qHTS of Yeast-based Assay for SARS-CoV PLP | S. cerevisiae expressing SARS-CoV PLpro, growth rescue | AID 485353, 2010 | Potency, µM (top dose mostly 32.9 µM), inactives show top-dose activity, positive = growth rescue, usual class: activators | 330,000 tested, 0.19% active; calls by dose curve; further: potency means the concentration at half of the fitted maximal effect; 0% is about no effect; nearly all actives have a fitted effect of over 55% in size
AmpC detergent – qHTS Inhibitors of AmpC Beta-Lactamase (assay with detergent). P00811. AID 485294, 2010. 370,000 tested, 0.041% active. Potency, µM (highest dose often 114 µM), for inactives: top-dose activity change, negative = inhibition, most hits filed as inhibitors. AmpC hydrolysis of nitrocefin, absorbance 480 nm, 0.01% Triton;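 further: potency means the concentration at half of the fitted maximal effect; 0% = no-compound wells and -100% = no-enzyme wells; nearly all actives have a fitted effect of over 25% in size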
Target sequence (P00811 whole entry, looked up): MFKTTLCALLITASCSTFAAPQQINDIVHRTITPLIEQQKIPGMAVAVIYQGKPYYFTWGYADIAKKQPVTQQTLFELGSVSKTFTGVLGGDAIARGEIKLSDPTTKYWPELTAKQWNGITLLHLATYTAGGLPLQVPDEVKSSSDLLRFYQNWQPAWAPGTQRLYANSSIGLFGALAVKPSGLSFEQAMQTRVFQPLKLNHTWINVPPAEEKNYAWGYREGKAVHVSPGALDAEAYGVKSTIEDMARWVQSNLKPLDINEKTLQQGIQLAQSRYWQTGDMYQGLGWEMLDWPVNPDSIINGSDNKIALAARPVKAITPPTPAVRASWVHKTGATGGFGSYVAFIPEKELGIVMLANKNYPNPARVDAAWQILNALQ
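20 mM phosphate pH 7.0 + 0.01% (detergent screen) or 0.0001% Triton X-100; 5.3 nM AmpC reagent; cpd preinc 15 min RT; nitrocefin (800 uM stock) to start; A480 q20 s × 4 min; Activity was normalised to no-enzyme and no-compound control wells.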
AMA1-RON2 inh – qHTS for Inhibitors of AMA1-RON; Towards Development of Antimalarial Drug Lead: Primary Screen; Plasmodium falciparum AMA1 (3D7) - RON2 peptide interaction; Potency, µM (doses to about 58.2 µM), inactives show at the top dose activity change, negative = inhibition, hits mostly inhibitors; 360,000 tested, 0.2% active; AlphaScreen AMA1-biotinylated RON2 peptide binding;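 further: potency means the concentration at half of the fitted maximal effect; 0% = vehicle wells and -100% = peptide control; nearly all actives have a fitted effect of over 45% in size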
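AMA1 (3D7) with his tag at 25 nM final met compounds first, then biotinylated RON2 peptide at 25 nM; detection used donor plus acceptor beads, 10 µg/mL apiece, read by AlphaScreen after 30 min at room temperature.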
AmpC no deterg – qHTS Inhibitors of AmpC Beta-Lactamase (assay without detergent). P00811. AmpC nitrocefin hydrolysis, absorbance 480 nm, 0.0001% Triton. Potency, µM (top dose mostly 57.1 µM), for inactives: top-dose activity change, negative = inhibition, actives largely listed as inhibitors. 330,000 tested, 0.52% active. AID 485341, 2010;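 further: potency means the concentration at half of the fitted maximal effect; plate controls were no compound for no effect and no enzyme for full effect; nearly all actives have a fitted effect of over 20% in size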
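AmpC (5.3 nM in the dispensed reagent) in 20 mM phosphate pH 7.0 with 0.01% (detergent screen) or 0.0001% Triton X-100 was preincubated with compounds for 15 min at room temperature. Nitrocefin was then added from an 800 uM solution, and hydrolysis was followed at 480 nm.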
SARS PLpro yeast-2 – qHTS of Yeast-based Assay for SARS-CoV PLP: Hit Validation; calls only; AID 652038, 2013; 1,000 tested, 19% active; shares compounds with SARS PLpro yeast-1; yeast expressing SARS-CoV PLpro, growth phenotype rescue; call rule not given here
* marks the source's active call; other numbers are inactive results; i = inactive; ? = inconclusive; / = no result shown; + = active, no number. Compounds with a hit are over-represented: about 0.99% of the library has one in this group of screens. Unless noted, the call rests on the fitted dose curve; in most records, active means well fitted curve in the direction sought with a large enough effect; inconclusive means small, poorly fitted or top-dose-only effect, or another doubt; inactive means no such curve, though single readings can be large; an effect the other way counts as inactive or inconclusive.

SMILES	NS1 inh	SARS PLpro yeast-1	AmpC detergent	AMA1-RON2 inh	AmpC no deterg	SARS PLpro yeast-2
O=C(Oc1c(CN2CCOCC2)cc(Cl)c2cccnc12)c1cccs1	/	?	-12%	-22%	88%	/
COc1ccc2c(c1)CC1(CN2C)C(=O)NC(=O)N(c2ccc(C)cc2)C1=O (stereo not given)	3%	1%	?	-3%	-31%	/
N#Cc1ccccc1NC(=O)C(=O)NCCc1csc(-c2ccc(C(F)(F)F)cc2)n1	/	/	5%	/	/	/
C=CCN(C#N)c1nc(OC)nc(N2CCCC2)n1	-14%	-5%	-16%	-15%	-9%	/
O=C(COC(=O)c1cnc(Cl)c(Cl)c1)Nc1ccc(S(=O)(=O)N2CCCC2)cc1	6%	?	-3%	-11%	-50%	i
COC(=O)Cc1c[nH]c2cccc(OCC(O)CN(Cc3ccccc3)C(C)C)c12 (stereo not given)	2%	?	-9%	-7%	-24%	i
Cc1ccc(C)n1-c1c(C(=O)NCC(C)c2ccccc2)sc2ncccc12 (stereo not given)	/	/	22%	/	/	/
COc1ccccc1C(=O)NC(=S)Nc1ccc(NC(=O)c2cccs2)cc1	24%	?	-7%	7%	-11%	i
Cc1ccc(NC(=O)COc2coc(CN3c4ccccc4CC3C)cc2=O)c(C)c1 (stereo not given)	/	1%	-19%	-29%	-1%	/
Cc1ccc(CCNC(=O)CN2CCN(Cc3ccc(Cl)cc3)C2=O)cc1	/	/	8%	/	/	/
C/C(CC(=O)Nc1ccc(N(C)C)cc1)=N\NC(=O)Cc1csc(N)n1	?	18µM*	-2%	25%	-36%	i
COc1ccc(N2CCN(c3ncnc4scc(-c5ccc(C)cc5)c34)CC2)cc1	7%	-33%	-9%	11%	17%	/
CC(C)CC(=O)NN(C)c1nc(-c2ccccc2)nnc1C(F)(F)F	-9%	?	-6%	-16%	-7%	i
COc1ccc(S(=O)(=O)N(CC(=O)N2CCN(c3ccccc3OC)CC2)c2ccccc2)cc1	?	4.5µM*	-6%	15%	139%	i
COc1cccc(/C=N/NC(=O)C(=O)N/N=C/c2cccc(OC)c2O)c1O	5%	?	?	?	-18%	+
CC(C)(C)n1ncc(Oc2ccccc2[N+](=O)[O-])c(Cl)c1=O	-24%	?	-10%	-11%	-23%	i
CC(Sc1nnc(NCc2ccccc2)s1)C(=O)Nc1ccc2c(c1)C(=O)c1ccccc1C2=O (stereo not given)	?	?	3%	-17%	-57%	+
COCCNC(=O)C(=O)Nc1c2c(nn1-c1ccccc1)CS(=O)(=O)C2	/	/	2%	/	/	/
COc1ccc(S(=O)(=O)N2CCCCC2)cc1C(C)C	-52%	?	4%	-8%	30%	i
Cc1ccccc1NC(=O)C(=O)NCC1(c2ccccc2)CCCC1	/	/	11%	/	/	/
O=C(COc1ccccc1)NCc1nnc2c3ccccc3c(-c3ccccc3)nn12	4%	/	?	-9%	94%	i
Cc1nn(CC(=O)NC2C(=O)N3C(C(=O)O)=C(CSc4nnnn4C)CSC23)cc1Br (stereo not given)	/	-3%	-1%	39%	-10%	/
C/C(=N\NC(=O)C1CCCN(S(=O)(=O)c2ccccc2)C1)c1ccncc1 (stereo not given)	3%	3%	4%	13%	-18%	/
Cc1c(C#N)c(N)nc(Cl)c1C#N	/	0%	1%	-6%	3%	/
Cc1cc(C)cc(-n2c(C)cc(C(=S)N3CCOCC3)c2C)c1	5%	14µM*	-6%	-24%	61%	+
SMILES	NS1 inh	SARS PLpro yeast-1	AmpC detergent	AMA1-RON2 inh	AmpC no deterg	SARS PLpro yeast-2
Cc1nn(-c2ccccc2)c(Cl)c1C1C(C#N)=C(N)Oc2c1c(=O)oc1ccccc21 (stereo not given)	0%	2%	-7%	2%	-8%	/
CCCCCC(=O)NNC(=S)NC(=O)c1cccc([N+](=O)[O-])c1	-9%	11µM*	-6%	53%	-5%	i
COc1ccc(C(=O)N/C(N)=N/c2nc3ccccc3o2)cc1	-1%	-5%	?	69%	-40%	/
Cc1ccc(C)c(NC(=O)CSc2nc(=O)n(Cc3ccccn3)c3c2CCC3)c1	/	/	4%	/	/	/
Oc1c(C(Nc2nccs2)c2ccc(C(F)(F)F)cc2)ccc2cccnc12 (stereo not given)	/	-26%	-5%	1%	-56%	/
COc1cc(/C=C/C(=O)NC(C)C)ccc1OCc1ccccc1	12%	?	-1%	4%	-6%	+
CC(C)n1cnnc1SCC(=O)NC(=O)c1ccccc1	/	?	?	1%	-14%	i
CC(C)Oc1ccc(/C=N/NC(N)=S)cc1	-6%	?	-11%	39%	-15%	+
O=C(O)c1cccc(Cn2c(Cl)c(/C=N/NC(=O)c3ccccc3O)sc2=O)c1	1%	-1%	7%	26%	-37%	/
COc1cccc(N2CC(C(=O)Nc3nnc(SCC(=O)c4ccccc4)s3)CC2=O)c1 (stereo not given)	28%	13%	?	?	-35%	/
Cc1ccc(NC(=O)/C=C/c2ccc3c(c2)OCO3)nc1	8%	?	-3%	1%	-16%	i
c1ccc(N2CCN(CCc3nnc4n3CCCCC4)CC2)cc1	-12%	?	-17%	14%	1%	i
Nc1ccc(S(=O)(=O)NNC(=O)C(=O)NNc2ccccn2)cc1	-12%	2%	-1%	45%	-4%	/
COc1ccc(C2C=C(c3cccc(OC)c3)Nc3c(C(=O)Nc4ccccc4)cnn32)cc1 (stereo not given)	/	/	0%	/	/	/
C=CCc1cccc(/C=N/NC(=O)CCCNc2ccc(C)cc2)c1O	1%	14µM*	5%	-13%	-29%	+
COc1ccc(C(C)NC(=O)c2ccccc2Cl)cc1OC (stereo not given)	-10%	11µM*	2%	-3%	-13%	+
CCOc1ccc(NC(=O)Cn2c(CCC(=O)O)ccc2-c2ccc(Cl)cc2)cc1	/	/	4%	/	/	/
CCOC(=O)[C@H]1[C@H]2COc3ccc(Br)cc3[C@@H]2N2C(=O)CN(Cc3ccco3)C(=O)[C@@]12C	/	?	5%	-8%	143%	i

Screening data as filed in PubChem.
